Among all 1,800 compounds or so, about 880 (49%) were called active. So high a share suggests a set chosen from earlier hits. Only a sample is shown. Unmarked numbers belong to inactive results. Rule as the data show it: active = inhibition above about 55%; inactive = the rest.

In this test the target is Orexin/Hypocretin receptor type 1 (Homo sapiens) (UniProt O43613). Put plainly: OX1R (HCRTR1) antagonists, confirmation, cell-based, HTRF (AID 492964).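 Also: CHO cells expressing OX1R stimulated with orexin A at about EC80; 0% = agonist challenge alone and 100% = reference antagonist.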 To be noted: OX1R-expressing cells, HTRF antagonist assay; at 6.6 µM; active compounds read high. (In general: Time-resolved FRET reads energy transfer from a long-lived donor to a nearby acceptor.)
Orexin/Hypocretin receptor type 1 (Homo sapiens), sequence (O43613 whole entry, looked up): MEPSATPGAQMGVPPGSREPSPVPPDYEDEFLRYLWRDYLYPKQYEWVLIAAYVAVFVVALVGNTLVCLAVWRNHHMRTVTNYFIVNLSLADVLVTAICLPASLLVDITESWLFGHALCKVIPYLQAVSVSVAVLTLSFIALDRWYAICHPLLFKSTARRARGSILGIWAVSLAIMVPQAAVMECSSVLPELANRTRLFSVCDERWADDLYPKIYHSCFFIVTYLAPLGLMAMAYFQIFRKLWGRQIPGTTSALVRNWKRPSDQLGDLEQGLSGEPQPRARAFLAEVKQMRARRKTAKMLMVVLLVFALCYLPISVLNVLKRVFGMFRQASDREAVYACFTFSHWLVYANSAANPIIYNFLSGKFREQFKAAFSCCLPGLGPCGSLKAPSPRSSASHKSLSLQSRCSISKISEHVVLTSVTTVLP
On to `COc1cccc(/C=N/Nc2cc(C)nc(-c3ccccc3O)n2)c1O`, for which the inhibition is 92.3% (active).
For `CCOc1ccc(CCNC(=O)C(CC)n2nc(C)n3c(cc4sccc43)c2=O)cc1OCC` (stereo not drawn) the value was 81.6% (active).
For the molecule `CCn1c(=N)c(C(=O)NCCCOC)cc2c(=O)n3cccc(C)c3nc21`, the inhibition is 47.5%.
For `CC(NC(=O)c1cccc2ccccc12)c1ccc2c(c1)CCCC2` (stereo not drawn) the value was 64.9% (active).
For `O=C(Nc1cccc2cccnc12)c1cccc(N2C(=O)CCC2=O)c1` the value was 86.1% (active); for `Cc1cccn2c(=O)c3cc(C#N)c(=NC(=O)c4cccnc4)n(CC4CCCO4)c3nc12` (stereo not drawn), 44.2%; for `CCOc1ccc(/C=C/C(=O)OCC(=O)c2ccccc2OC)cc1OC`, 58.8% (active).
For `CCOc1ccc(NC(=O)CCS(=O)(=O)c2cccc3nsnc23)cc1` the value was 31.9%.
For `COc1ccccc1N1CC(C(=O)Nc2ccc(S(=O)(=O)N3CCOCC3)cc2)CC1=O` (stereo not drawn), the inhibition is 16.2%.
For `O=C(N/N=C/c1c(Cl)[nH]c2ccccc12)c1sc2ccccc2c1Cl` the value was 92.5% (active); for `CC(=O)N/N=C/c1cc2c(cc1[N+](=O)[O-])OCO2`, 34.2%; for `Cc1oc2c(c1C(=O)N1CCOCC1)C(=O)c1ccccc1C2=O`, 78.8% (active).
In the case of `COCCNC(=O)Nc1ccc2nc(-c3ccco3)c(-c3ccco3)nc2c1`, the inhibition was 32.4%.
`CCn1c(C)nc2c1C(=O)c1ccccc1C2=O`: the inhibition is 69.9% (active).
As for `N#Cc1nc(-c2cccc3ccccc23)oc1N`, the inhibition was 60.8% (active).
For `c1ccc(-c2nc(NCc3ccco3)c3ccccc3n2)cc1` the value was 64% (active); for `COc1ccc(N2CC(C(=O)NCCN3C(=O)S/C(=C\c4cccnc4)C3=O)CC2=O)c(OC)c1` (stereo not drawn), 106% (active).
For `COc1ccc(CCNC(=O)/C(C#N)=C2\N=C(NC(=O)c3cccs3)c3ccccc32)cc1` the value was 19.5%.
As for `O=C(N/N=C/c1sc(N2CCCCC2)nc1-c1cccs1)c1cccnc1`, the inhibition was 89.2% (active).
For `CN(C(=O)CSc1nnc(-c2n[nH]c3ccccc23)o1)c1ccccc1` the value was 35%; for `N#CC(=C1SC=CS1)c1nc(-c2ccccc2)cs1`, 92.5% (active).
For `CCn1c(O)c(N=NC2=NC(=O)CS2)c2cc(C)ccc21` the value was 28.9%; for `Cc1ccc2c(c1)nnc1nnc(SCC(=O)O)n12`, 63.9% (active).
For `Cc1cccc(NS(=O)(=O)c2cccc(C(=O)NNC(=O)c3ccccc3O)c2)c1` the value was 30.5%; for `C=CCn1c(SCC(=O)Nc2nc3ccccc3s2)nnc1-c1ccccc1O`, 76.1% (active).
Turning to `O=C(Oc1ccccc1C(=S)N1CCCCC1)c1cc([N+](=O)[O-])cc([N+](=O)[O-])c1`, the inhibition was 35.2%.
Take `CC(C)(C)NC(=O)CN(C(=O)c1csnn1)c1ccccc1-c1ccccc1`: the inhibition is 55.5% (active).
For `Nc1nc(COC(=O)CCC(=O)c2ccc(Cl)cc2)nc(Nc2ccccc2)n1` the value was 38.7%.

In general, inhibition refers to the change of the read-out against control, counted positive when it falls.

The values are drawn from PubChem BioAssay AID492964 (The Scripps Research Institute Molecular Screening Center, 2010).
